{"source": "PubChem BioAssay (NCI)", "note": "“And” between values parts separate entries of the source, which are not always exact repeats. Equal entries are not always repeated. The panel holds about 83,000 compounds, 20% with a hit somewhere; the sample as a whole holds those more often.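 Cells were grown in 96-well plates and exposed to the test compound at a single concentration for 48 hours; results are reported as percent growth, with values below 10 considered active.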 The source made the active and inactive calls. Where a SMILES comes first, the peptide text is derived from it."}
{"tested_on": "LOX IMVI melanoma", "assay": "NCI-60 one-dose screen, 48 h (100 = growth as untreated, 0 = no growth, -100 = all killed)", "settings": "10 µM unless noted", "method": "Growth inhibition of the LOX IMVI human tumor cell line is measured as a screen for anti-cancer activity. Cells are grown in 96 well plates and exposed to the test compound for 48 hours. Compounds are tested at a single concentration, which is 10^-5 M for most compounds. The reported endpoint is percent growth (GI% or GIPRCNT), where numbers from 0 - 100% represent growth inhibition, and numbers from -100% - 0 represent cell death. For example, a value of 40 represents 60% growth inhibition. A value of 0 means no net growth occurred over the course of the experiment. A value of -40 indicates 40% of cells at the beginning of the experiment died by the end of the experiment. A value of -100 means all cells are dead at the end of the experiment.\nNCI-60 Human Tumor Cell Lines Screen was performed using the standard one-dose NCI protocol, which is described in more detail at https://dtp.cancer.gov/discovery_development/nci-60/default.htm.\nCompounds with GIPRCNT values below 10 were considered active. Activity score was based on GIPRCNT using the following formula: […]\nScore is 0 for GIPRCNT values of 100 or above, 50 for GIPRCNT values of 0, and 100 for GIPRCNT values of -100."}
{"smiles": "O=c1n(CC2CO2)c(=O)n(CC2CO2)c(=O)n1CC1CO1", "note": "(stereo not given)", "growth": "54.5% (inactive)"}
{"smiles": "CCN(CCNS(C)(=O)=O)c1ccc(N)c(C)c1", "growth": "52.9% (inactive) and 68.4% (inactive)"}
{"smiles": "CC[C@H](CC[C@@H](C)[C@H]1CC[C@H]2[C@@H]3CC=C4C[C@@H](O)CC[C@]4(C)[C@H]3CC[C@]12C)C(C)C", "growth": "92.6% (inactive) and 101% (inactive)"}
{"smiles": "CCCCCCCCCCCCCCCCC(C(=O)O)C(O)(CC(=O)O)C(=O)O", "note": "(stereo not given)", "growth": "106% (inactive) and 0.982% (active)"}
{"smiles": "CCc1cc(C)cc(O)c1", "growth": "105% (inactive)"}
{"smiles": "O=C(/C=C/c1ccccc1)c1ccccc1", "growth": "89.7% (inactive)"}
{"smiles": "Oc1ccc(Cc2ccccc2Cl)c(O)c1", "growth": "86.3% (inactive)"}
{"smiles": "Cc1ccc(S(=O)(=O)c2ccccc2)cc1", "growth": "21% (inactive)"}
{"smiles": "NC(Cc1c[nH]c2ccccc12)C(=O)O", "note": "(stereo not given)", "growth": "96.1% (inactive) and 95.8% (inactive)"}
{"smiles": "C#CCOC(=O)Nc1ccccc1", "growth": "99.2% (inactive)"}
{"smiles": "c1ccc(-c2nc3ccccc3s2)cc1", "growth": "88.5% (inactive)"}
{"smiles": "CCOC(=O)c1c(C)cc(=O)oc1C", "growth": "105% (inactive)"}
{"smiles": "NN1CCOC(c2ccccc2)C1", "note": "(stereo not given)", "growth": "94.6% (inactive)"}
{"smiles": "Nc1ncnc2c1ncn2C1OC(COP(=O)(O)O)C(O)C1O", "note": "(stereo not given)", "growth": "108% (inactive)"}
{"smiles": "CC(C)NC(=O)N/C=C(\\C#N)C(N)=O", "growth": "97.2% (inactive)"}
{"smiles": "CC(=O)NCC(=O)c1ccc([N+](=O)[O-])cc1", "growth": "95% (inactive)"}
{"smiles": "Nc1ccc2c(O)cc(S(=O)(=O)O)cc2c1", "growth": "92.8% (inactive)"}
{"smiles": "CC(C)C(C)(C)c1ccc(O)cc1", "growth": "98.4% (inactive)"}
{"smiles": "CC1CCC2(C(=O)O)CCC3(C)C(=CCC4C5(C)CCC(O)C(C)(C)C5CCC43C)C2C1C", "note": "(stereo not given)", "growth": "25.3% (inactive) and 70.1% (inactive)"}
{"smiles": "COc1ccc(N/C=C/C2=[N+](C)c3ccccc3C2(C)C)c(OC)c1", "growth": "96% (inactive)"}
{"smiles": "CN1CNC(=O)NC1", "growth": "99.6% (inactive) and 95.4% (inactive)"}
{"smiles": "Nc1cc(N)c(N)cc1N", "growth": "-93.8% (active)"}
{"smiles": "c1ccc(CNCCNCc2ccccc2)cc1", "growth": "110% (inactive)"}
{"smiles": "CC(C)(O)C(=O)O", "growth": "101% (inactive)"}
{"smiles": "Cl", "growth": "97% (inactive)"}
{"smiles": "COc1ccc(C(=O)CC(c2ccccc2)C(C#N)c2ccccc2)cc1", "note": "(stereo not given)", "growth": "85.2% (inactive)"}
{"smiles": "CN(C)CC1CCCCCC(CN(C)C)C1=O", "note": "(stereo not given)", "growth": "81.3% (inactive)"}
{"smiles": "Cc1ccc(=O)[nH]n1", "growth": "94.7% (inactive) and 107% (inactive)"}
{"smiles": "O=C1OC(C(O)C(O)CO)C(O)=C1O", "note": "(stereo not given)", "growth": "104% (inactive) and 99.2% (inactive)"}
{"smiles": "COc1cc(C(O)C2C(=O)OCC2C2(c3ccc4c(c3)OCO4)SCCCS2)cc(OC)c1OC", "note": "(stereo not given)", "growth": "92.1% (inactive)"}
{"smiles": "C/C(=C\\c1ccccc1)c1ccccn1", "growth": "112% (inactive)"}
{"smiles": "CCCCNc1ccc(Nc2ccccc2)cc1", "growth": "64.9% (inactive)"}
{"smiles": "Nc1nc(N)c2[nH]cnc2n1", "growth": "83% (inactive)"}
{"smiles": "NC(=O)NCCCC(N)C(=O)O", "note": "(stereo not given)", "growth": "67.6% (inactive)"}
{"smiles": "O=C1OC(c2ccccc2)=N/C1=C\\c1ccccc1", "growth": "98.1% (inactive)"}
{"smiles": "O=[N+]([O-])c1cccc(SSc2cccc([N+](=O)[O-])c2)c1", "growth": "100% (inactive)"}
{"smiles": "Cc1cc(-c2cc(C)c(O)c(C)c2)cc(C)c1O", "growth": "76.8% (inactive)"}
{"smiles": "Brc1ccc(SSc2ccc(Br)cc2)cc1", "growth": "3.5% (active)"}
{"smiles": "NC(Cc1ccccc1)C(=O)NC(Cc1ccccc1)C(=O)O", "note": "(stereo not drawn) (H-Phe-Phe-OH; configuration not given here)", "growth": "95.3% (inactive) and 103% (inactive)"}
{"smiles": "O=C(Cc1ccccc1)c1ccc(O)c(Cl)c1", "growth": "15.2% (inactive)"}
